From PubChem
HCMV antiviral = blocks human cytomegalovirus replication | HFF cells, HCMV-luciferase reporter, 72 h; hits give low values | activity change, negative = inhibition, % at 57.5 µM | 410,000 compounds, 4.5% hits | AID 1259415; in the data active = activity change below about -60%; inconclusive = no clear call, values can overlap the other calls; inactive = above about -39%; note: % is set by controls: 0 for no effect and ±100 for the full control effect
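HFF cells seeded 16 h at 37C, treated with compounds, infected with luciferase-reporter HCMV at MOI 1 PFU/cell; luciferase read at 72 h post infection, normalized to buffer-only and Salinomycin controls.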
Pf growth 48h = inhibits P. falciparum growth in the first generation, 48 h | P. falciparum luciferase growth in erythrocytes, 48 h | Potency, µM (highest dose often 28.7 µM), without a hit: at the top dose activity change, negative = inhibition, hits mostly inhibitors | 310,000 compounds, 5.9% hits | AID 504832; note: potency is the fitted concentration of half-maximal effect; % is set by controls: 0 for no effect and ±100 for the full control effect
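First compound was added to culture medium, then infected red cells at 0.1% parasitemia and 2% hematocrit (final). After incubation at 37 C under 5% CO2, luciferase detection reagent was dispensed and light output recorded.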
HCV inhibitor = inhibitors of hepatitis C virus infection | Huh7.5.1 HCVcc-Cre infection, luciferase reporter, 44 h | Potency, µM (titrated, usually from 41.8 µM), inactives show at the highest dose activity change, negative = inhibition, actives largely listed as inhibitors | 340,000 compounds, 3.4% hits | AID 651820; note: potency is the fitted concentration of half-maximal effect; % is set by controls: 0 for no effect and ±100 for the full control effect
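A cell-based infection assay in which seeded cells (1,000 per well) receive test compound after 4 h, are inoculated with HCVcc-Cre at approximately 0.5 moi, and are incubated 44 h before luminescence detection.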
SARS PLP yeast = inhibitors of SARS-CoV papain-like protease in yeast; Potency, µM (highest dose often 32.9 µM), without a hit: at the top dose activity, positive = growth rescue, most hits filed as activators; S. cerevisiae expressing SARS-CoV PLpro, growth rescue; 330,000 compounds, 0.19% hits; calls by dose curve; note: potency is the fitted concentration of half-maximal effect; 0% is about no effect; nearly all actives have a fitted effect of over 55% in size
Sm TGR inh = inhibitors of Schistosoma mansoni thioredoxin glutathione reductase; Q962Y6; purified TGR, DTNB reduction, TNB absorbance 405 nm; Potency, µM (titrated, usually from 114 µM), for the others: at the highest dose activity change, negative = inhibition, most hits filed as inhibitors; 360,000 compounds, 3% hits; AID 485364; note: potency is the fitted concentration of half-maximal effect; % is set by controls: 0 for no effect and ±100 for the full control effect; nearly all actives have a fitted effect of over 60% in size
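TGR 20 nM + NADPH 100 uM (dispensed conc.), cpd preinc 15 min RT; start with NADPH (500 uM addition) then DTNB (15 mM addition). Kinetic TNB absorbance, 405 nm filter. Four-parameter Hill fit across titration.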
Pf growth 96h = P. falciparum growth inhibition at 96 hour, primary screen for plastid delayed-death inhibitors | Potency, µM (titrated, usually from 28.7 µM), for inactives: at the top dose activity change, negative = inhibition, hits mostly inhibitors | 320,000 compounds, 6.9% hits | P. falciparum luciferase reporter growth, 96 h; note: potency is the fitted concentration of half-maximal effect; % is set by controls: 0 for no effect and ±100 for the full control effect
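Compounds incubated with erythrocytes infected by luciferase-expressing P. falciparum (2% hematocrit, 0.05% parasitemia final) for 96 hours, 37 C in 5% CO2. Growth inhibition scored as decreased luciferase luminescence.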
Active calls of the source: *; ? = inconclusive; . = not tested or not shown; [ ] = another dose, or the depositor's remark. Only some compounds are listed: those with a hit (about 15% of all), similar ones and a draw of the others. Unless noted, calls come from the whole dose curve; as a rule, active = well fitted curve in the direction sought with a large enough effect; inconclusive = small, poorly fitted or top-dose-only effect, or another doubt; inactive = no such curve, though single readings can be large; an effect the other way counts as inactive or inconclusive.

SMILES | HCMV antiviral | Pf growth 48h | HCV inhibitor | SARS PLP yeast | Sm TGR inh | Pf growth 96h
CC(=O)C1=C(O)C(=O)N(CCc2c[nH]c3ccccc23)C1c1ccco1 (stereo unspecified) | -14 | . | 16% | -2% | 40µM* | ?
COc1ccc2oc(=O)cc(CN3CCN(c4ccccc4OC)CC3)c2c1 | -31 | . | . | . | 1% | .
O=C(COC(=O)c1cc[n+]([O-])cc1)NCC12CC3CC(CC(C3)C1)C2 | -4 | . | 8% | 3% | -4% | 15%
Cc1coc2c1C(=O)C(=O)c1c-2ccc2c(C)cccc12 | . | ? | 3% | -5% | 8.9µM* | ?
N#Cc1ccc(C23CC4(C2)[C@H](CN(Cc2ccc(-c5ccccc5)cc2)[C@@H]4c2ccccc2)C3c2ccc(C(F)(F)F)cc2)cc1 (stereo partly specified) | -24 | 15µM* | 1% | 1% | -24% | ?
c1ccc(Nc2nc(-c3cccnc3)cs2)nc1 | 96 | 217% | ? | -5% | 5% | 20%
CCCCN(C)CCN1C(=O)C2C(C(=O)Nc3ccc(Cl)cc3)C3C=CC2(O3)C1C(=O)NC1CCCCC1 (stereo unspecified) | 38 | 10µM* | ? | 11% | -17% | -3%
COc1ccc(NC(=O)CSc2n[nH]c(C)c2[N+](=O)[O-])cc1 | -30 | 68% | 33% | 1% | 1% | 9%
CCC(=O)Nc1ccc(-c2cc(-c3ccccc3)nc(-c3ccc(NC(=O)CC)cc3)n2)cc1 | -38 | ? | ? | -2% | 0% | 13µM*
OCCCc1nc2n(n1)C(c1ccccc1)C=C(c1ccccc1)N2 (stereo unspecified) | . | . | 18% | 17% | 25µM* | ?
Cc1ccsc1C(=O)N(CC(C)C)c1c(N)n(Cc2ccccc2)c(=O)[nH]c1=O | 9 | ? | . | 4% | -3% | -22%
CC(C)C(=O)N1CCC1(C)C(=O)Nc1ccccc1OC(F)F (stereo unspecified) | 3 | . | . | . | . | .
COc1ccc(/C=C2/SC(=S)N(CCC(=O)N3CCN(C)CC3)C2=O)cc1 | ? | ? | ? | 4% | 6% | -27%
CC1(C)C(C=C(Cl)Cl)C1C(=O)N/N=C/c1ccccc1F (stereo unspecified) | ? | ? | -21% | -20% | -1% | 248%
CN(C)CCNc1ccc(CO)c2sc3ccc(O)cc3c(=O)c12 | -97* | . | ? | . | . | .
CCn1c2ccccc2c2cc(NC(=O)C3CCN(S(=O)(=O)c4cccs4)CC3)ccc21 | 6 | . | 4µM* | 1% | -8%[11.4 µM] | 12%
CCSC(=Nc1ccccc1)Nc1ccccc1 | ? | 0% | 9% | -6% | 10% | 0%
O=C1C(Cl)=C(N2CCN(c3ccccc3[N+](=O)[O-])CC2)C(=O)c2ccccc21 | ? | ? | ? | -11% | 1.6µM* | 8.3µM*
COc1cc(/C=C/C(=O)c2ccc(NS(=O)(=O)c3ccc(C)cc3)cc2)ccc1OC(F)F | -71* | 15µM* | 35µM* | 16% | 7% | ?
O=C(NCC(c1cccs1)S(=O)(=O)c1cccs1)c1ccc(C(F)(F)F)cc1 (stereo unspecified) | -5 | . | . | . | ? | .
CN(C)S(=O)(=O)c1cccc(NC(=O)/C=C/c2ccc(S(=O)(=O)N3CCOCC3)cc2)c1 | -31 | 8.3µM* | ? | 2% | 3% | ?
CCOc1nc(Nc2ccc(F)cc2)nc(N2CCN(c3ccc(OC)cc3)CC2)n1 | ? | . | -20% | 1% | 0% | ?
Cc1ccc(C(=O)N/N=C\c2ccccc2[N+](=O)[O-])cn1 | 33 | 19% | -8% | -1% | -2% | ?
COc1ccccc1NC(=O)CSc1nc2n[nH]c(C)c2c(=N)n1-c1ccccc1Cl | -7 | 5.9µM* | 11µM* | ? | 8% | 6%
CCn1c(CSCc2ccc(Cl)cc2)n[nH]c1=S | -21 | ? | 7% | 4% | -11% | 28%
SMILES | HCMV antiviral | Pf growth 48h | HCV inhibitor | SARS PLP yeast | Sm TGR inh | Pf growth 96h
CN1CCN(C(=O)CN(C)S(=O)(=O)c2cc(Cl)ccc2Cl)CC1 | 7 | -10% | 15% | -1% | 4% | -3%
COc1cc(C)ccc1OCCCn1c(-c2ccc(Cl)cc2)nc2ccccc2c1=O | -23 | . | . | . | 20% | .
O=C(CNC(=O)N1CC(=O)Nc2ccccc21)NCCc1ccc(Cl)cc1 | 15 | 0% | 7% | -11% | 20% | ?
COc1ccc(-n2nc(C(=O)Nc3nc4ccc(OC)cc4s3)c3ccccc3c2=O)c(OC)c1 | . | 10% | 0% | 19% | -8% | -3%
Cc1cccc(N(C(=O)c2cnc3n(c2=O)CCS3)C2CCCCC2)c1 | 1 | 8% | -19% | 10% | -6% | 164%
CCC(CC)c1nnc(NC(=O)c2cccc(S(=O)(=O)N3CCc4ccccc43)c2)s1 | -39 | 15µM* | 17% | 1% | -15% | ?
NC(=O)NC(CC(=O)NCc1ccc2c(c1)OCO2)c1ccccc1Cl (stereo unspecified) | 58 | 10% | 10% | 2% | 4% | 22%
O=[N+]([O-])c1ccc(CN2CCN(c3nc4ccccc4s3)CC2)cc1 | ? | 29% | 18% | 2% | ? | ?
CN(C)c1ccc(CNC(=O)C2CCN(S(=O)(=O)c3cn(C)cn3)CC2)cc1 | -23 | . | . | . | -2% | .
Cn1ncc2c(NNC(=O)c3ccc(Cl)c(Cl)c3)ncnc21 | 34 | -29% | 8% | 22% | -13% | ?
CC1CCN(CCCNC(=O)c2ccc3c(Cl)c4c(nc3c2)CCCC4)CC1 | ? | 13µM* | 8.9µM* | -4% | ? | ?
COc1ccc(OC)c(C2SCCN2S(=O)(=O)c2cccc(C(F)(F)F)c2)c1 (stereo unspecified) | -61* | ? | ? | -5% | 10% | ?
CC(=O)c1ccc(NC(=O)c2ccc3nc(-c4ccco4)c(-c4ccco4)nc3c2)cc1 | . | 12µM* | ? | -1% | 0.79µM* | .
Cn1c(CN2CCCCC2)nc2cc(NC(=O)c3ccc(F)cc3)ccc21 | -62* | 25% | 10µM* | 0% | -1% | ?
COCC(=O)Nc1ccc(N2CCOCC2)c(S(=O)(=O)Nc2ccc(OC)cc2)c1 | -4 | . | ? | -2% | . | .
COc1cc(-c2nc3ccc(Cl)cn3c2Nc2ccc3c(c2)OCCO3)ccc1O | 27 | . | . | . | -7% | .
O=C1CCN(Cc2ccccc2)S(=O)(=O)c2ccccc21 | -37 | ? | -8% | 0% | 20µM* | ?
O=C(O)CCSc1nc2ccccc2n1Cc1ccccc1 | -5 | -9% | 12% | 3% | -1% | 2.9µM*
CCc1ccc(NC(=O)c2cnc(SC)nc2C)cc1 | 66 | -6% | ? | -2% | -8% | ?
COc1ccc(Nc2nc(-c3ccccc3F)nc3ccccc23)cc1OC | 9 | ? | 25µM* | -6% | -11% | ?
CC(=O)Nc1ccc(S(=O)(=O)NCCC(=O)N2CCC(Cc3ccccc3)CC2)cc1 | 0 | ? | -7% | -3% | -2% | 5.2µM*
